According to the supplement of paper PMC10849652:
Of roughly 8,800 targets only a part is listed; those with a hit were picked by preference. About 0.5% of all pairs of compound and target were hits.

Columns and labels:
Assay in all cases: log2 fold change, soluble protein after heating vs DMSO (PISA); higher = thermal stabilisation; K562 lysate, 10 uM; active = over 0.2 and 3.5 SD of the protein, either way, in both replicates (recomputed)
vemurafenib = compound: CCCS(=O)(=O)Nc1ccc(F)c(C(=O)c2c[nH]c3ncc(-c4ccc(Cl)cc4)cc23)c1F [vemurafenib]
In short: (§1)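 Soluble protein was defined as the supernatant remaining after 21,000xg for 90 min, following pooling of heated aliquots and adjustment to 0.5% NP-40 at 4°C. Before that, crude K562 extract at 1 mg/mL protein in PBS pH 7.4 with 1 mM MgCl2 was treated with 10 μM compound for 30 min and heated for 3 min across 48°C-58°C. Quantification used TMTpro 16plex LC-MS/MS with channel sums equalised, and values are log-two fold changes in thermal stability relative to solvent controls from duplicates.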

[1] = compound: CCCS(=O)(=O)Nc1ccc(F)c(C(=O)c2c[nH]c3ncc(Cl)cc23)c1F
In short: as §1

[2] = compound: CC[C@@H]1C(=O)N(C)c2cnc(Nc3ccc(C(=O)NC4CCN(C)CC4)cc3OC)nc2N1C1CCCC1
In short: as §1

volasertib = compound: CC[C@@H]1C(=O)N(C)c2cnc(Nc3ccc(C(=O)N[C@H]4CC[C@H](N5CCN(CC6CC6)CC5)CC4)cc3OC)nc2N1C(C)C [volasertib]
In short: as §1

[3] = compound: CCn1c(C(=O)N(C2CC2)C2CC2)cc2c3c(ncn3C)c(Nc3cc(C)n(C)n3)nc21
In short: as §1

[4] = compound: CCn1cc(-c2ccnc3[nH]c(-c4cccc(CN(C)C)c4)cc23)c(-c2ccc(NC(=O)N(C)C)cc2)n1
In short: as §1

[5] = compound: CN1CCC(CNc2ccc3ncc(-c4cccc(OC(F)(F)F)c4)n3n2)CC1
In short: as §1

saracatinib = compound: CN1CCN(CCOc2cc(OC3CCOCC3)c3c(Nc4c(Cl)ccc5c4OCO5)ncnc3c2)CC1 [saracatinib]
In short: as §1

sotrastaurin = compound: CN1CCN(c2nc(C3=C(c4c[nH]c5ccccc45)C(=O)NC3=O)c3ccccc3n2)CC1 [sotrastaurin]
In short: as §1

alvocidib = compound: CN1CC[C@H](c2c(O)cc(O)c3c(=O)cc(-c4ccccc4Cl)oc23)[C@H](O)C1 [alvocidib]
In short: as §1

Tubastatin A = compound: CN1CCc2c(c3ccccc3n2Cc2ccc(C(=O)NO)cc2)C1 [Tubastatin A]
In short: as §1

[6] = compound: CNC(=O)C1=CC=CC=C1NC2=NC(=NC=C2Cl)NC3=C(C=C(C=C3)N4CCOCC4)OC
In short: as §1

defactinib = compound: CNC(=O)c1ccc(Nc2ncc(C(F)(F)F)c(NCc3nccnc3N(C)S(C)(=O)=O)n2)cc1 [defactinib]
In short: as §1

[7] = compound: CNc1nc(-c2ccc3c(N)n[nH]c3c2)cc(N2C[C@@H](C(=O)NC3CCCCC3)CC[C@H]2C)n1
In short: as §1

encorafenib = compound: COC(=O)N[C@@H](C)CNc1nccc(-c2cn(C(C)C)nc2-c2cc(Cl)cc(NS(C)(=O)=O)c2F)n1 [encorafenib]
In short: as §1

[8] = compound: COC(=O)[C@H](CCSC)NC(=O)C1=C(C=C(C=C1)NC[C@H](CS)N)C2=CC=CC=C2
In short: as §1

alisertib = compound: COc1cc(Nc2ncc3c(n2)-c2ccc(Cl)cc2C(c2c(F)cccc2OC)=NC3)ccc1C(=O)O [alisertib]
In short: as §1

[9] = compound: COc1cc2nc(-c3cc(F)ccc3O)nc(N[C@@H]3CNC[C@H]3C(C)(C)O)c2cc1OC
In short: as §1

gefitinib = compound: COc1cc2ncnc(Nc3ccc(F)c(Cl)c3)c2cc1OCCCN1CCOCC1 [gefitinib]
In short: as §1

barasertib = compound: CCN(CCCOc1ccc2c(Nc3cc(CC(=O)Nc4cccc(F)c4)[nH]n3)ncnc2c1)CCOP(=O)(O)O [barasertib]
In short: as §1

Measured: log2 fold change

C1orf131 isoform 5 (UniProt Q8NDD1)
Chain of UniProt Q8NDD1 (Q8NDD1 whole entry, looked up): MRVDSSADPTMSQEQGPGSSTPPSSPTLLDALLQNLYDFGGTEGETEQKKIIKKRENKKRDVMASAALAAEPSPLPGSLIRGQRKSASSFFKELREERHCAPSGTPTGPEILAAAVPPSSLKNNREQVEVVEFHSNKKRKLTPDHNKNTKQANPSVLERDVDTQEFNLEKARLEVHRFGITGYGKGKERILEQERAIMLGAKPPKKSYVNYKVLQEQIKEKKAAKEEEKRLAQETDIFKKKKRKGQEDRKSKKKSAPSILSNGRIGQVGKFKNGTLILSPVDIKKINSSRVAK
inactive: vemurafenib 0.034 | [1] 0.026 | [2] 0.148 | volasertib -0.029 | [3] -0.042 | [4] -0.242 | [5] 0.095 | saracatinib -0.009 | sotrastaurin 0.017 | alvocidib -0.118 | Tubastatin A -0.036 | [6] 0.03 | defactinib 0.013 | [7] 0.148 | encorafenib 0.127 | [8] 0.02 | alisertib 0.148 | [9] -0.038 | gefitinib 0.111

BTK isoform 2 (UniProt Q06187)
inactive: vemurafenib -0.014 | [1] 0.013 | barasertib 0.128 | volasertib -0.106 | [3] 0.01 | [4] -0.147 | [5] 0.053 | saracatinib 0.058 | sotrastaurin -0.026 | alvocidib -0.037 | Tubastatin A -0.113 | defactinib 0.017 | [7] -0.039 | encorafenib -0.033 | [8] 0.051 | alisertib -0.012 | [9] -0.029 | gefitinib -0.046
active: [6] 0.307

CAMK1 (UniProt Q14012)
Chain of UniProt Q14012 (Q14012 whole entry, looked up): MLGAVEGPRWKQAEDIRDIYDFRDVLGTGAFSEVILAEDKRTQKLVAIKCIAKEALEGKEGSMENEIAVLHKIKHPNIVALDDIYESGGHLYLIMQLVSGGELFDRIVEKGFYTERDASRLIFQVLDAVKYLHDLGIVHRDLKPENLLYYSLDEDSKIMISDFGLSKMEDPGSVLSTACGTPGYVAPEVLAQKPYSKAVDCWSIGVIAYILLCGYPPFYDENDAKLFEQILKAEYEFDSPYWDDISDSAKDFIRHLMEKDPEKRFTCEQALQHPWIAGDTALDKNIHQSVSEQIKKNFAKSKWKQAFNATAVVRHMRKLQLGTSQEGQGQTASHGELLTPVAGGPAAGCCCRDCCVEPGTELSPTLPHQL
inactive: vemurafenib -0.094 | barasertib 0.027 | [2] 0.106 | volasertib -0.018 | [3] -0.06 | [4] -0.095 | [5] 0.272 | saracatinib -0.061 | sotrastaurin -0.016 | alvocidib -0.074 | Tubastatin A 0 | [6] 0.067 | defactinib 0.04 | [7] -0.036 | encorafenib -0.054 | [8] -0.032 | alisertib 0.016 | [9] 0.029 | gefitinib -0.01

BCKDK (UniProt O14874)
inactive: vemurafenib -0.036 | [1] 0.002 | barasertib -0.028 | [2] 0.203 | volasertib -0.037 | [3] 0.067 | [4] -0.033 | [5] 0.059 | saracatinib 0.031 | sotrastaurin 0.028 | alvocidib 0.029 | Tubastatin A -0.117 | [6] -0.005 | defactinib 0.029 | [7] -0.098 | encorafenib -0.061 | [8] 0.066 | alisertib 0.023 | [9] -0.027 | gefitinib 0.053

CDK5 (UniProt Q00535)
Chain of UniProt Q00535 (Q00535 whole entry, looked up): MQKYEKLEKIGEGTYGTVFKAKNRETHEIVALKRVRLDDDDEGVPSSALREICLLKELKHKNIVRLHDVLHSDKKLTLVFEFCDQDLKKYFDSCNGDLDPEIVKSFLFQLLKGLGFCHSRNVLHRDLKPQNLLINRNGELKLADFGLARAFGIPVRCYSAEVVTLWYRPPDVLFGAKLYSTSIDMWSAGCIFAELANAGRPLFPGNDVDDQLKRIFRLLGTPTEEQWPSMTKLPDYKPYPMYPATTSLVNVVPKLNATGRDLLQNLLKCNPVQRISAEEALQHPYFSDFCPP
active: alvocidib 1.07 | defactinib 0.654
inactive: vemurafenib -0.021 | [1] 0.022 | [2] -0.08 | volasertib -0.079 | [3] 0.008 | [4] -0.055 | [5] 0.071 | saracatinib -0.008 | sotrastaurin 0.175 | Tubastatin A -0.058 | [6] 0.211 | [7] -0.032 | encorafenib 0.024 | [8] -0.1 | alisertib -0.032 | [9] 0.03 | gefitinib -0.027

CDK17 isoform 2 (UniProt Q00537)
Chain of UniProt Q00537 (Q00537 whole entry, looked up): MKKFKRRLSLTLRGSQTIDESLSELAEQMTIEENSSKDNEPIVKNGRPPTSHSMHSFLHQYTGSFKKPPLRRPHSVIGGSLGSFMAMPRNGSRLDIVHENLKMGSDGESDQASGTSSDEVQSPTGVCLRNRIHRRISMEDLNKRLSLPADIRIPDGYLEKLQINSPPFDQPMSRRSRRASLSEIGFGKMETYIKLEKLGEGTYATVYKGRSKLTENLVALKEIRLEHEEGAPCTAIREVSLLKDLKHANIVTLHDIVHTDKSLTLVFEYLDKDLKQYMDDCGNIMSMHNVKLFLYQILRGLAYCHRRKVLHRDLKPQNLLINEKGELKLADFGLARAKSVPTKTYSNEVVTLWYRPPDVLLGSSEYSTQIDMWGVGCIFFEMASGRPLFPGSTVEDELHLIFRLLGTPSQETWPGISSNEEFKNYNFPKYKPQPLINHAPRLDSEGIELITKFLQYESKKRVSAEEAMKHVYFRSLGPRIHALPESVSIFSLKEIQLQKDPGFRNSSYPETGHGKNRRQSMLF
active: alvocidib 0.599
inactive: vemurafenib -0.115 | barasertib 0.011 | [2] -0.078 | [3] -0.007 | [4] 0.091 | [5] -0.299 | saracatinib -0.017 | sotrastaurin 0.03 | Tubastatin A -0.015 | [6] -0.051 | defactinib 0.139 | [7] -0.018 | encorafenib 0.099 | [8] -0.129 | alisertib -0.121 | gefitinib -0.132

BUD23 isoform 3 (UniProt O43709)
inactive: vemurafenib 0.01 | [1] 0.017 | barasertib 0.038 | [2] -0.006 | volasertib -0.029 | [3] -0.104 | [5] 0.193 | saracatinib 0.019 | sotrastaurin 0.017 | alvocidib -0.126 | Tubastatin A 0.14 | [6] 0.026 | defactinib -0.046 | [7] -0.052 | encorafenib -0.017 | [8] 0.036 | alisertib 0.082 | [9] 0.085 | gefitinib 0.054
active: [4] -0.341

CDK16 isoform 2 (UniProt Q00536)
Chain of UniProt Q00536 (Q00536 whole entry, looked up): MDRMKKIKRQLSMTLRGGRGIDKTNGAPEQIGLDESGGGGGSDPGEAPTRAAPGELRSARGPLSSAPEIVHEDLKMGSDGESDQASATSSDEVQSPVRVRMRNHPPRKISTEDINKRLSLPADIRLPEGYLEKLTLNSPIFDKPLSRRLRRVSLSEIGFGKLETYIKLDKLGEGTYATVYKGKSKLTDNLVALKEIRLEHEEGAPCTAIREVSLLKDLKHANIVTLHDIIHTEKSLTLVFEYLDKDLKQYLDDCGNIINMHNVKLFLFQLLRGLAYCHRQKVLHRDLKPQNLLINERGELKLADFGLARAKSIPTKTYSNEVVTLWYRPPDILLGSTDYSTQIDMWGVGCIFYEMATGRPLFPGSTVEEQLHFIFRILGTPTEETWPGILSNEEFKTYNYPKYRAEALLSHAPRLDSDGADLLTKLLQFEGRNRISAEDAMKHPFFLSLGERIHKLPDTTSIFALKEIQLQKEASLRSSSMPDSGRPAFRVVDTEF
inactive: vemurafenib 0.03 | [1] 0.075 | barasertib 0.007 | [2] -0.006 | volasertib -0.175 | [3] -0.03 | [4] -0.027 | [5] 0.083 | saracatinib 0.03 | sotrastaurin 0.236 | Tubastatin A 0.029 | [6] 0.05 | defactinib 0.285 | [7] 0.106 | encorafenib 0.04 | [8] -0.024 | alisertib -0.014 | [9] 0.008 | gefitinib -0.026

C8orf37 (UniProt Q96NL8)
Chain of UniProt Q96NL8 (Q96NL8 whole entry, looked up): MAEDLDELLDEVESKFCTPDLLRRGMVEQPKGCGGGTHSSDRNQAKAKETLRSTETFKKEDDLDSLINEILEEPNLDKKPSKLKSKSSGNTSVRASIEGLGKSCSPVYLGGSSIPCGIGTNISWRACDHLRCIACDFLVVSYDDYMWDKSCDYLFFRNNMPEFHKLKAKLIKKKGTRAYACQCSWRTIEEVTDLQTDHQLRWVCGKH
inactive: vemurafenib 0.081 | [1] -0.061 | barasertib -0.062 | [2] 0.058 | volasertib -0.043 | [3] -0.075 | [4] 0.225 | [5] 0.166 | saracatinib -0.06 | sotrastaurin 0.072 | alvocidib -0.146 | Tubastatin A 0.022 | [6] -0.035 | defactinib 0.281 | [7] -0.099 | encorafenib 0.018 | [8] -0.011 | [9] 0.162

CANX (UniProt D6RHJ3)
inactive: vemurafenib -0.033 | [1] -0.04 | volasertib 0.017 | defactinib 0.174 | alisertib 0.068 | [9] 0.07 | gefitinib -0.242

C1orf112 (UniProt Q9NSG2)
Chain of UniProt Q9NSG2 (Q9NSG2 whole entry, looked up): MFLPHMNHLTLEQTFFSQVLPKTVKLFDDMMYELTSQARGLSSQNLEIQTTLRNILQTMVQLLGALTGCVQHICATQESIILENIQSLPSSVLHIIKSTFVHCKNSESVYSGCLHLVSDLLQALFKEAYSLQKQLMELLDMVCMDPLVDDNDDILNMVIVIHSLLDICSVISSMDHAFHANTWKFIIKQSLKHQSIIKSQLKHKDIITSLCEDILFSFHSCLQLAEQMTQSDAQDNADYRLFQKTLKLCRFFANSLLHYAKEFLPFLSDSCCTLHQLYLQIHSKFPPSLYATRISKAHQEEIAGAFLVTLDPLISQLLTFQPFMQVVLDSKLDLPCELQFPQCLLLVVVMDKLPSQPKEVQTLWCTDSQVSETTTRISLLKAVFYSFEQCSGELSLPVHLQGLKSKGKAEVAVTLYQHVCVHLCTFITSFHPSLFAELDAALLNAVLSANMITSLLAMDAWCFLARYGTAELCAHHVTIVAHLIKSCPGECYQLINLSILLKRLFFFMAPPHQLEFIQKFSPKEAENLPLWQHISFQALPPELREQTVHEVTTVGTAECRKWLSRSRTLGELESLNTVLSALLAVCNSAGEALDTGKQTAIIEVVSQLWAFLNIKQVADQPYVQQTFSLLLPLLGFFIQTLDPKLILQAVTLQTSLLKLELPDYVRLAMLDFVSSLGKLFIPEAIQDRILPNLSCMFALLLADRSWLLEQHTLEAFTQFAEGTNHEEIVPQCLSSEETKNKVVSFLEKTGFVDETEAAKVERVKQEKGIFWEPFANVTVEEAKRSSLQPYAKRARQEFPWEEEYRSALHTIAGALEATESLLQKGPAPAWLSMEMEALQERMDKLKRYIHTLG
inactive: vemurafenib 0 | [1] 0.006 | barasertib -0.04 | [2] -0.065 | volasertib 0.034 | [3] 0.037 | [4] 0.171 | [5] -0.059 | saracatinib 0.065 | sotrastaurin 0.025 | alvocidib -0.247 | Tubastatin A -0.181 | [6] 0.077 | defactinib 0.038 | [7] -0.082 | encorafenib 0.037 | [8] 0.096 | alisertib -0.032 | [9] -0.046 | gefitinib -0.004

BAHCC1 (UniProt Q9P281)
inactive: vemurafenib 0.11 | [1] 0.004 | [2] -0.247 | volasertib 0 | [4] 0.415 | [5] 0.219 | saracatinib 0.025 | sotrastaurin 0.127 | alvocidib -0.569 | [6] -0.135 | defactinib -0.208 | [7] -0.054 | encorafenib 0.038 | [8] -0.024 | alisertib 0.085 | [9] 0.076 | gefitinib 0.095

ATXN2 (UniProt F8WB05)
inactive: vemurafenib -0.153 | [1] -0.024 | barasertib 0.057 | [2] -0.013 | volasertib -0.087 | [3] -0.005 | [4] 0.094 | [5] -0.004 | saracatinib 0.05 | sotrastaurin 0.086 | alvocidib -0.051 | Tubastatin A 0.23 | [6] 0.101 | defactinib -0.063 | [7] -0.03 | encorafenib -0.033 | [8] 0.023 | [9] 0.033

C12orf45 (UniProt Q8N5I9)
inactive: vemurafenib -0.015 | [1] -0.017 | barasertib -0.022 | [2] 0.009 | volasertib 0.008 | [3] 0.023 | [4] -0.243 | [5] 0.116 | saracatinib -0.022 | sotrastaurin -0.026 | alvocidib -0.13 | Tubastatin A 0.007 | [6] 0.004 | defactinib -0.042 | [7] 0.036 | encorafenib 0.05 | [8] -0.06 | alisertib 0.016 | [9] 0.01 | gefitinib 0.011

CDKL5 (UniProt O76039)
Chain of UniProt O76039 (O76039 whole entry, looked up): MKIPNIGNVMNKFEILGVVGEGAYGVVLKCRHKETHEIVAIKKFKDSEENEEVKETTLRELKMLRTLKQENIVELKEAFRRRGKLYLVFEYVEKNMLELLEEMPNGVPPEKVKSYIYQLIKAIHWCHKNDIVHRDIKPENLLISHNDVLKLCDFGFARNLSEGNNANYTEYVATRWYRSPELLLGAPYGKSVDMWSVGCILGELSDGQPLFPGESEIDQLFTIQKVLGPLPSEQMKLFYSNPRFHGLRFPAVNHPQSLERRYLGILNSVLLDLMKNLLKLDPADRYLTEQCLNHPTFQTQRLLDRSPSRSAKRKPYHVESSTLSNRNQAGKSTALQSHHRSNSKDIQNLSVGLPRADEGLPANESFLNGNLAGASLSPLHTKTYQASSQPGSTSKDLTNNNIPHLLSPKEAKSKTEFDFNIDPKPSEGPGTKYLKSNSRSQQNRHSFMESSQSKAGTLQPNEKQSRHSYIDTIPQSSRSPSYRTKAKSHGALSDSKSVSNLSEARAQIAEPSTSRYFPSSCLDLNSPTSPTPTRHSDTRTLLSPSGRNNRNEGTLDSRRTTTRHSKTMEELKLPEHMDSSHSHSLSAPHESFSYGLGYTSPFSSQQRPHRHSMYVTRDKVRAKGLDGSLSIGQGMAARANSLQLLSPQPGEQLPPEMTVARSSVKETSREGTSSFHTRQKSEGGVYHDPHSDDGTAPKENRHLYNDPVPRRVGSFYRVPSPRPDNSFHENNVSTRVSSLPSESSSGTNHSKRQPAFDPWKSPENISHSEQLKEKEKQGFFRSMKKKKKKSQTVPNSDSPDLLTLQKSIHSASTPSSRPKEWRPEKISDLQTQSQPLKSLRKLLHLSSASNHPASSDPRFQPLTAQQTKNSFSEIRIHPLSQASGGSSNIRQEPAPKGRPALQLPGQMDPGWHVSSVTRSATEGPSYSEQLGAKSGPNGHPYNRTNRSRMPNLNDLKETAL
inactive: vemurafenib -0.131 | [1] 0.041 | [2] -0.149 | volasertib -0.035 | [4] -0.091 | [5] 0.088 | saracatinib -0.122 | sotrastaurin 0.048 | defactinib 0.55 | [7] -0.052 | encorafenib -0.038 | [8] -0.116 | [9] 0.058
active: alvocidib 1.14

CCNC (UniProt P24863)
Chain of UniProt P24863 (P24863 whole entry, looked up): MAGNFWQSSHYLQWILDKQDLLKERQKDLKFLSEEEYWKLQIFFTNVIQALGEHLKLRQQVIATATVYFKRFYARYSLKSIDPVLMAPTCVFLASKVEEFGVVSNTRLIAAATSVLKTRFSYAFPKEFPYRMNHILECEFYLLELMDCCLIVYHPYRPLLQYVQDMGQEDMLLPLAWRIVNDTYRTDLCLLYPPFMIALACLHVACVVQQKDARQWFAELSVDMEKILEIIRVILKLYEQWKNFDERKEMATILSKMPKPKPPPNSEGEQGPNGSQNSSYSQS
inactive: vemurafenib 0.22 | [1] 0.046 | barasertib -0.026 | [2] -0.017 | volasertib -0.079 | [3] 0.029 | [4] -0.211 | [5] 0.135 | saracatinib -0.001 | sotrastaurin -0.062 | alvocidib 0.182 | Tubastatin A -0.079 | [6] -0.018 | defactinib -0.073 | [7] -0.052 | encorafenib 0.041 | [8] 0.039 | alisertib 0.009 | [9] -0.05 | gefitinib 0.017

CANX isoform 2 (UniProt P27824)
Chain of UniProt P27824 (P27824 whole entry, looked up): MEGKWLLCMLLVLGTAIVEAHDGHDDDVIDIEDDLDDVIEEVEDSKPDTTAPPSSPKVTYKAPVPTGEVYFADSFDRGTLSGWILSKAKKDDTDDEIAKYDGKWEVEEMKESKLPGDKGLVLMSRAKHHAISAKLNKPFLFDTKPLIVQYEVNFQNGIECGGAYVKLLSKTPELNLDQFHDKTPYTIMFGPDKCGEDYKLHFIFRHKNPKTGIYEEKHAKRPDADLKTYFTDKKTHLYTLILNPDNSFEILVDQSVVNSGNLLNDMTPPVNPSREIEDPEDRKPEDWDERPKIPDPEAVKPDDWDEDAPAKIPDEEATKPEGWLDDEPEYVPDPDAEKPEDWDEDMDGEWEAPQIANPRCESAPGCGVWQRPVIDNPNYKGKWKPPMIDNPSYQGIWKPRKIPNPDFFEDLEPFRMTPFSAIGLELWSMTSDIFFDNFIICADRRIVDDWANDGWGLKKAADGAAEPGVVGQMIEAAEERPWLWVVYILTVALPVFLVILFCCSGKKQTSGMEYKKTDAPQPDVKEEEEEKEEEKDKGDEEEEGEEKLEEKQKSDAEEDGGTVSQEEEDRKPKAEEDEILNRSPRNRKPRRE
inactive: vemurafenib 0.015 | [1] -0.012 | barasertib -0.015 | [2] 0.061 | volasertib 0.033 | [3] -0.014 | [4] -0.074 | [5] 0.034 | saracatinib 0.001 | sotrastaurin 0.036 | alvocidib -0.024 | Tubastatin A 0.05 | [6] -0.006 | defactinib 0.002 | [7] -0.003 | encorafenib 0.027 | [8] -0.015 | alisertib -0.008 | [9] 0.023 | gefitinib 0.008
